Some test systems named below: HCT-15 colon; HT29 colon; SNB-75 CNS; SNB-19 CNS; U251 CNS; PC-3 prostate; SK-MEL-5 melanoma; UACC-62 melanoma; LOX IMVI melanoma; SK-MEL-28 melanoma.
What all share (test): NCI-60 one-dose screen, 48 h (100 = growth as untreated, 0 = no growth, -100 = all killed)
Details in all cases: 10 µM unless noted

About 83,000 compounds went through this panel and 20% of them were active in at least one assay; those are over-represented in the sample as a whole.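 Growth was measured after 48 h exposure to one concentration of compound in 96-well plates. Values under 10 count as active.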 Values without a mark were called inactive. Calls of active or inactive are those of the source.

For the compound `CCOP(=O)(O)OP(=O)(O)OCC`, the growth in the assay on HCT-15 colon is 98.5%; with HT29 colon it was 102%; in the assay on SNB-75 CNS, 81.3%; in the assay on SNB-19 CNS, 106%; in the assay on U251 CNS, 105%; in the assay with PC-3 prostate, 104%. The growth in the assay with SK-MEL-5 melanoma was 113%; in the assay on UACC-62 melanoma, 106%; in the assay with LOX IMVI melanoma, 92.7%; with SK-MEL-28 melanoma, 108%.

For the compound `COc1cccc(NC(=O)[C@H](C(C)C)n2c(=O)[nH]c3ccccc3c2=O)c1`, the growth in the assay with HCT-15 colon is 104%; in the assay on HT29 colon, 101%; with SNB-75 CNS, 102%; in the assay with SNB-19 CNS, 117%; with U251 CNS it was 96.8%; in the assay with PC-3 prostate, 95.1%. The growth in the assay with SK-MEL-5 melanoma is 99.2%; with UACC-62 melanoma, 107%; in the assay with LOX IMVI melanoma, 99.7%; in the assay on SK-MEL-28 melanoma it was 114%.

Turning to `O=C(Nc1ccc2ncnc(Nc3ccc(F)c(Cl)c3)c2c1)c1cccs1`, the growth in the assay with HCT-15 colon was 51%; in the assay on HT29 colon, 58.7%; with SNB-75 CNS it was 50.5%; in the assay on SNB-19 CNS, 68.9%; in the assay with U251 CNS, 54.7%; with PC-3 prostate, 62.8%. Moreover, the growth in the assay on SK-MEL-5 melanoma was 67.1%; in the assay with UACC-62 melanoma it was 56.4%; in the assay on LOX IMVI melanoma, 51%; with SK-MEL-28 melanoma, 65.8%.

For `C[C@@H]1C[C@H](N)C[C@H](c2ccncc2NC(=O)c2ccc(F)c(-c3c(F)cccc3F)n2)C1`, the growth in the assay with HCT-15 colon is 52.4%; in the assay on HT29 colon, 10.9%; in the assay on SNB-75 CNS, 40.5%; with SNB-19 CNS it was 69.3%; with U251 CNS, 42.6%; in the assay on PC-3 prostate it was 24.2%. The growth is -59.8% (active) in the assay with SK-MEL-5 melanoma, 25.3% in the assay with UACC-62 melanoma, 33.1% with LOX IMVI melanoma and 12.2% with SK-MEL-28 melanoma.

On to `Cc1nc2ccc(Nc3nc(N4CCOCC4)nc(N4CCN(C)CC4)n3)cc2n1Cc1ccccc1`, for which the growth in the assay with HCT-15 colon is 87.4%; with HT29 colon it was 53%; in the assay on SNB-75 CNS, 62.4%; in the assay with SNB-19 CNS, 112%; in the assay on U251 CNS it was 73.5%; with PC-3 prostate it was 90%. In addition, the growth was 71.4% with SK-MEL-5 melanoma, 107% in the assay on UACC-62 melanoma, 74.7% in the assay on LOX IMVI melanoma and 64.1% with SK-MEL-28 melanoma.

As for `COc1ccc(C2=NN(C=O)C(c3ccc(OS(=O)(=O)c4ccc(C)cc4)c(OC)c3)C2)cc1` (stereo not given), the growth with HCT-15 colon is 61.8%; in the assay on HT29 colon it was 35%; in the assay on SNB-75 CNS, 68.9%; in the assay with SNB-19 CNS, 62.5%; with U251 CNS, 60.3%; in the assay with PC-3 prostate, 48.4%. Besides, the growth in the assay on SK-MEL-5 melanoma was 6.93% (active); in the assay with UACC-62 melanoma it was 50.1%; with LOX IMVI melanoma it was 57.3%; in the assay with SK-MEL-28 melanoma it was 75.5%.

With `CCN(CC)CCCCCCCNc1cc(OC)cc2c(C)ccnc12`, the growth was 76.8% in the assay with HCT-15 colon; 52.5% in the assay on HT29 colon; 82.9% in the assay with SNB-75 CNS; 96.3% in the assay on SNB-19 CNS; 86% in the assay on U251 CNS; 51.4% in the assay on PC-3 prostate. Moreover, the growth was 85.3% with SK-MEL-5 melanoma, 91.3% in the assay on UACC-62 melanoma, 56.6% with LOX IMVI melanoma and 105% in the assay with SK-MEL-28 melanoma.

As for `COc1cc(OC)cc(-c2n/c(=C\c3c(O)[nH]c4ccc(Cl)cc34)cc3c2=Nc2ccccc2-3)c1`, the growth in the assay on HCT-15 colon was 84.2%; with HT29 colon it was 15.6%; in the assay on SNB-75 CNS it was 93.7%; in the assay with SNB-19 CNS, 79.5%; in the assay on U251 CNS, 17.6%; in the assay with PC-3 prostate, 69.3%. The growth in the assay on SK-MEL-5 melanoma was 92.9%; with UACC-62 melanoma, 104%; in the assay on LOX IMVI melanoma, 18.8%; in the assay with SK-MEL-28 melanoma, 109%.

As for `CCOC(=O)c1ccc(N(CCC(=O)O)C(C)=O)cc1`, the growth with HCT-15 colon is 103%; in the assay on HT29 colon, 97.4%; in the assay with SNB-75 CNS, 94.7%; with SNB-19 CNS, 106%; in the assay on U251 CNS, 102%; in the assay on PC-3 prostate it was 90%. Further, the growth with SK-MEL-5 melanoma is 102%; with UACC-62 melanoma it was 99.4%; in the assay on LOX IMVI melanoma, 105%; with SK-MEL-28 melanoma it was 103%.

With `COS(=O)(=O)CCN(CCOS(C)(=O)=O)S(C)(=O)=O`, the growth is 95.4% in the assay with HCT-15 colon; 85.4% in the assay on HT29 colon; 90.4% in the assay on SNB-75 CNS; 107% in the assay on SNB-19 CNS; 96.8% with U251 CNS; 94.8% with PC-3 prostate. Also, the growth in the assay on SK-MEL-5 melanoma was 104%; in the assay with UACC-62 melanoma it was 102%; in the assay on LOX IMVI melanoma, 96.5%; in the assay on SK-MEL-28 melanoma, 99.1%.

Take `CCCc1n(Cc2ccc3ccccc3n2)cc[n+]1Cc1ccc2ccccc2c1`: the growth in the assay on HCT-15 colon was 82%; in the assay with HT29 colon, 3.72% (active); in the assay with SNB-75 CNS, -6% (active); with SNB-19 CNS, 7.24% (active); in the assay with U251 CNS, 11.2%; with PC-3 prostate it was 5.35% (active). In addition, the growth was -91.9% (active) with SK-MEL-5 melanoma, -46.7% (active) in the assay with UACC-62 melanoma, -63.8% (active) with LOX IMVI melanoma and 9.91% (active) in the assay on SK-MEL-28 melanoma.

With `CC(C)CC(NC(=O)C(CCCN=C(N)N)NC(=O)OCc1ccccc1)C(=O)NC(CNC(=O)/C=C/c1ccccc1)C(C)C` (stereo not given), the growth in the assay on HCT-15 colon was 96.5%; with HT29 colon, 109%; with SNB-75 CNS it was 84.5%; in the assay with SNB-19 CNS it was 99.9%; in the assay with U251 CNS it was 106%; with PC-3 prostate it was 89.2%. In addition, the growth in the assay with SK-MEL-5 melanoma was 106%; with UACC-62 melanoma it was 102%; in the assay with LOX IMVI melanoma it was 94.8%; with SK-MEL-28 melanoma, 93.5%.

`CCCCCCCCCCCC1=NC(C)(C)CN1C(C)(C)CO`: the growth in the assay on HCT-15 colon was 8.9% (active); in the assay with HT29 colon it was -29.3% (active); with SNB-75 CNS, 49.3%; with SNB-19 CNS it was 114%; in the assay on U251 CNS, 21.4%; in the assay on PC-3 prostate, 54.9%. Besides, the growth is 8.52% (active) in the assay with SK-MEL-5 melanoma, -69.5% (active) in the assay on UACC-62 melanoma, -35.1% (active) with LOX IMVI melanoma and -5.89% (active) with SK-MEL-28 melanoma.
